About 83,000 compounds went through this panel and 20% of them were active in at least one assay; those are over-represented in the sample as a whole.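 48-hour exposure, single concentration, 96-well plates; percent growth endpoint where 0 means no net growth. Active: below 10.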 Values without a mark were called inactive. Active and inactive are the calls of the source.
Assays:
Assay in all cases: NCI-60 one-dose screen, 48 h (100 = growth as untreated, 0 = no growth, -100 = all killed)
Details in all cases: 10 µM unless noted
SK-MEL-2 melanoma = tested on: SK-MEL-2 melanoma
EKVX NSCLC = tested on: EKVX NSCLC
SN12C renal = tested on: SN12C renal
TK-10 renal = tested on: TK-10 renal
ACHN renal = tested on: ACHN renal
CAKI-1 renal = tested on: CAKI-1 renal
A498 renal = tested on: A498 renal
MOLT-4 leukemia = tested on: MOLT-4 leukemia
SR leukemia = tested on: SR leukemia
RPMI-8226 leukemia = tested on: RPMI-8226 leukemia
OVCAR-8 ovarian = tested on: OVCAR-8 ovarian
OVCAR-5 ovarian = tested on: OVCAR-5 ovarian
OVCAR-4 ovarian = tested on: OVCAR-4 ovarian
SK-OV-3 ovarian = tested on: SK-OV-3 ovarian
IGROV1 ovarian = tested on: IGROV1 ovarian
OVCAR-3 ovarian = tested on: OVCAR-3 ovarian
HS 578T breast = tested on: HS 578T breast
NCI/ADR-RES ovarian = tested on: NCI/ADR-RES ovarian
CCRF-CEM leukemia = tested on: CCRF-CEM leukemia

Compound | growth (SK-MEL-2 melanoma) | growth (EKVX NSCLC) | growth (SN12C renal) | growth (TK-10 renal) | growth (ACHN renal) | growth (CAKI-1 renal) | growth (A498 renal) | growth (MOLT-4 leukemia) | growth (SR leukemia) | growth (RPMI-8226 leukemia) | growth (OVCAR-8 ovarian) | growth (OVCAR-5 ovarian) | growth (OVCAR-4 ovarian) | growth (SK-OV-3 ovarian) | growth (IGROV1 ovarian) | growth (OVCAR-3 ovarian) | growth (HS 578T breast) | growth (NCI/ADR-RES ovarian) | growth (CCRF-CEM leukemia)
CCCCCCCCN1C(=O)/C(=c2\sc3n(c2=O)C2C(NN=3)N(CC)C(=O)N2CC)c2ccccc21 (stereo not given) | 86.8% | 73.9% | 86.1% | 110% | 73.8% | 49.3% | 86.9% | 101% | 77.5% | 105% | 85.7% | 81.6% | 94.2% | 90.6% | 86.5% | 98.6% | 40.4% | 82.2% | 
COc1ccc(-c2nc(N/N=C/c3cccc(O)c3)nc(N3CCOCC3)c2C#N)cc1 | 85.6% | 88.7% | 78.3% | 88.4% | 57.8% | 77% | 85.7% | 39.8% | -20.3% (active) | 32.1% | 68.8% | 117% | 89.3% | 104% | 71.2% | 75.8% | 69.3% | 74.8% | 26.3%
CCCC/C(=N\N=C(N)N)c1ccc(F)cc1 | 1.07% (active) | 44.5% | 37.5% | 50.7% | 43.6% | 29.5% |  | 32.4% |  | 36% | 33.6% | 50.5% | 39.7% | 13.7% | 45% | -11.4% (active) | 26.1% | 7.48% (active) | 26.3%
COc1cc(/C=N/NC(=O)c2ccccc2Nc2cccc(C(F)(F)F)c2)ccc1O | 136% | 79.5% | 96.5% | 126% | 103% | 116% | 76.9% | -76.2% (active) | -66.4% (active) | 78.3% | 93.9% | 89.2% | 50% | 69.6% | 111% | 80.6% | 106% | 75.4% | -41.6% (active)
CC1=CC2(C)/C=C(C)/C=C\CC(O)/C=C3/C=CC(=C4C(=O)OC2(CC1C)C4=O)OC3 (stereo not given) | -89.2% (active) | 34.8% | -40.8% (active) | -86.8% (active) | -94.7% (active) | -89.5% (active) | 55.3% | -35.1% (active) |  | -23.8% (active) | 0.804% (active) | -57.9% (active) | -40.6% (active) | 94.6% | -49.1% (active) | -100% (active) | -34% (active) | -61.8% (active) | -39.4% (active)
Cc1c2c(cc[n+]1Cc1ccccc1)c1ccc(OCC3CCCCC3)cc1n2CC1CCCCC1 | -86.5% (active) | -75.5% (active) | -91.9% (active) | -93.6% (active) | -100% (active) | -92.5% (active) | -97.4% (active) | -64.5% (active) | -57.7% (active) | -45.2% (active) | -90.1% (active) | -95.5% (active) |  | -53.4% (active) | -70.6% (active) | -100% (active) | -36.2% (active) |  | -36.2% (active)
CC1(C)CCCN1CCCN1c2ccccc2Sc2ccc(Cl)cc21 | 117% | 61.5% | 68.1% | 84.6% | 61.8% | 60% |  | 41.7% | 35.7% | 28.6% | 95.8% |  | 53.2% | 75.5% | 60.2% | 68.5% | 76.6% | 61% | 41.7%
CC(C)(C)OC(=O)N1CCN(c2ccc(N)cc2)C(=O)C1 | 111% | 98.6% | 96.2% | 126% | 103% | 98.3% |  | 101% | 81.2% |  | 107% | 112% |  | 109% | 112% | 117% | 105% | 102% | 107%
COc1cc(/C=C/C(=O)c2ccc(Nc3ncnc4ccccc34)cc2)cc(OC)c1 | 112% | 79.3% | 71.3% | 79.1% | 76.8% | 69.3% | 85.9% | 19.1% | 0.253% (active) | 2.26% (active) | 57.5% | 101% |  | 128% | 60.2% | 36.4% | 82.4% | 73.6% | 20.6%
COc1ccncc1C#Cc1cncc(C(=O)Nc2ccc(CN3CCN(C)CC3)c(C(F)(F)F)c2)c1 | -0.485% (active) | 38.4% | 17.7% | 50.6% | 13.2% | 15.4% | 28.9% | 22.5% | 9.65% (active) | 25.8% | 36.7% | 22.2% | 30.7% | 32.7% | 11.3% | 43.5% | 11.8% | 54.6% | 12.3%
COC(=O)Nc1ccc(NC(=O)OC)cc1 | 88.5% | 103% | 104% | 94.4% | 115% | 93.4% | 97.2% | 100% | 105% | 89.4% | 94.6% |  | 112% | 90.9% | 120% | 111% | 102% | 104% | 68.1%
Fc1ccc(C2CC(c3cccc(Nc4ccncc4)c3)=NN2c2ccccc2)cc1 (stereo not given) | 90.2% | 90.1% | 75.8% | 80.3% | 75.3% | 48.1% | 85.2% | 5.35% (active) | 2.49% (active) | 1.2% (active) | 55.1% | 85.3% | 51.9% | 70.8% | 44% | 64% | 73.1% | 73% | 32.4%
COc1nc(N)nc(-n2c(-c3ccc(C)cc3)nc3ccccc32)c1NCc1ccc(C)cc1 | 99.9% | 94.9% | 90% | 98.4% | 93.7% | 40.7% |  | 83.3% | 80.5% | 81.2% | 94.1% | 88.5% | 95% | 110% | 80.1% | 111% | 83.6% | 90.1% | 94.5%
NNC(=O)/C(=C\c1ccc([N+](=O)[O-])cc1)CC(=O)c1ccc(Cl)c(Cl)c1 | 95.7% | 69.5% | 88% | 97.5% | 91.1% | 66.8% |  | 61.4% | 86.7% | 91.7% | 90.9% | 87.8% | 80% | 99.9% | 70% | 97.2% | 88.4% |  | 80.9%
O=C(O)c1ccc[n+](CC(=O)N2CCN(c3cc4c(cc3F)c(=O)c(C(=O)O)cn4C3CC3)CC2)c1 | 86.1% | 107% | 29.4% | 112% | 72.8% | 92.8% | 98% | 12.6% | 17.2% | 75.4% | 79.7% | 107% | 60.4% | 109% | 95.8% | 55.6% | 87.9% | 94.7% | -25.6% (active)
O=CNc1cc(Cl)cc(Cl)c1 | 100% | 96.7% | 95.9% | 101% | 101% | 92.3% |  | 97.5% | 90.3% | 99.1% | 99.8% | 97.5% | 113% | 115% | 103% | 123% | 111% | 108% | 101%
O=C(O)CNC(=O)CN1C(=O)c2ccccc2C1=O | 114% | 103% | 99.1% | 104% | 103% | 95.9% | 104% | 91.8% | 102% | 101% | 94.4% |  | 115% | 90.7% | 107% | 116% | 113% | 104% | 81.1%

From PubChem BioAssay (NCI)
